# From PubChem BioAssay AID540308 (The Scripps Research Institute Molecular Screening Center, 2011)
# Out of some 360,000 compounds screened, about 3,500 (0.97%) were called active.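 Rule for the calls: active = activation above a per-plate cutoff, the mean activation of sample wells on that plate plus 3 SD (cut at about 8% in these data); inactive = the rest.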 The full list was thinned out, with actives kept by preference.
# Target: Melanocortin receptor 4 (Homo sapiens) (UniProt P32245)
# Assay: MC4R agonists recruiting beta-arrestin, primary screen, cell-based, luminescence, agonist arm of biased-ligand search (AID 540308)
# Conditions: U2OS MC4R beta-arrestin complementation, at 8.9 µM, active compounds read high, percent of melanotan II response, DMSO zero
# Melanocortin receptor 4 (Homo sapiens), sequence (P32245 whole entry, looked up): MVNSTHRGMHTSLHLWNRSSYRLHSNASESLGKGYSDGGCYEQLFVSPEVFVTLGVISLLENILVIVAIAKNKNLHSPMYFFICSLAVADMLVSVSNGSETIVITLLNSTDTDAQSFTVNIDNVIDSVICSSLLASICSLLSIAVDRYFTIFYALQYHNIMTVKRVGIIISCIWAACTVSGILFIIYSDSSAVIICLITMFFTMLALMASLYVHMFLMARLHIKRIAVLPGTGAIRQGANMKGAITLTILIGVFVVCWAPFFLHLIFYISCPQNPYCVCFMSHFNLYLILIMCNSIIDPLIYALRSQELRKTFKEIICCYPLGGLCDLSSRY
row,Compound,activation
1,O=C(CCCOc1ccccc1)NCc1ccco1,-0.5% (inactive)
2,COC(=O)c1cc(OCC(=O)NC2CCCc3ccccc32)cc(C(=O)OC)c1 (centres undefined),-1.2% (inactive)
3,COc1ccc(C(C)(O)c2nc(-c3cc(F)cc(F)c3)cs2)cc1 (centres undefined),3.01% (inactive)
4,CN1C[C@@H](CO)O[C@@H](n2cnc3c(N4CCN(CCO)CC4)ncnc32)C1,-0.08% (inactive)
5,O=C(NCc1cccnc1)c1cc(C2CCCN(C(=O)CCCc3ccccc3)C2)on1 (centres undefined),0.26% (inactive)
6,CC(C)NC(=O)CCCn1c(=S)[nH]c2cc3c(cc2c1=O)OCO3,-1.77% (inactive)
7,CC(CNc1ccc([N+](=O)[O-])cc1)NC(=O)c1ccccc1Br (centres undefined),0.96% (inactive)
8,O=C(NCc1cccc(C(F)(F)F)c1)c1ccc2sc(COCCO)nc2c1,-1.45% (inactive)
9,COc1cc(Cn2c3ccc(NC(=O)CC(C)c4ccccc4)cc3c(=O)n2C)ccc1F (centres undefined),1.46% (inactive)
10,CC(=O)c1cccc(-c2cnc3c(NC=O)cc(-c4ccc(N5CCN(C)CC5)cc4)cn23)c1,-0.45% (inactive)
11,Cc1ccc(CC2(C)C(=O)Nc3ccc(OC(F)(F)F)cc32)cc1 (centres undefined),6.29% (inactive)
12,CCc1nc2ccc(C(=O)N(C)CCN(C)C)cn2c1N(CC)CCOC,-1.01% (inactive)
13,CC1(C(=O)NS(=O)(=O)c2ccc(C#N)cc2)CCN1C(=O)c1ccc(C2CCCCC2)cc1 (centres undefined),-2.29% (inactive)
14,COc1ccc(C(=O)c2oc3ccc(Br)cc3c2NC(C)=O)cc1,11.7% (active)
15,Cc1cc2c(=O)n(C)c(SCC(=O)c3cc4ccccc4o3)nc2s1,-0.92% (inactive)
16,CCCCCC(O)c1cccc(OCc2ccc3ccccc3n2)c1 (centres undefined),8.01% (inactive)
17,CN(C)C(=O)c1cccc(-c2cnc3sc(NCc4ccc5c(c4)OCO5)nn23)c1,0.82% (inactive)
18,CCc1ccc(OC2(C)CCN(CCOc3ccc(C)cc3)C2)cc1 (centres undefined),3.54% (inactive)
19,Cc1ccc(C)c(C(=O)COC(=O)Cn2[nH]c(=O)c3ccccc3c2=O)c1,-1.85% (inactive)
20,COc1ccc(-c2cc(NC(C)=O)c3ncc(-c4cc(OC)c(OC)c(OC)c4)n3c2)cn1,-0.61% (inactive)
21,C#CCNC(=O)[C@H](Cc1ccc(C(=O)c2ccccc2)cc1)NC(=O)OC(C)(C)C,-0.75% (inactive)
22,COc1ccc(CCCNC(=O)C2Cc3c(-c4cccc(C(N)=O)c4)ccnc3O2)cc1 (centres undefined),-1.12% (inactive)
23,COc1cccc(CNc2nc(NCc3cccs3)nc3ccsc23)c1,-1.2% (inactive)

row,Compound,activation
1,CCc1nc2c(OCC(=O)C(C)(C)C)cccn2c1N(C)C(=O)c1ccccc1F,-1.02% (inactive)
2,CC(=O)Nc1cccc(-c2ccnc3c2CC(C)(C(=O)NCc2ccccc2)O3)c1 (centres undefined),-1.6% (inactive)
3,O=C(O)c1cscn1,-0.73% (inactive)
4,CCOC(=O)C1CCCN(C(=O)c2ccc(N(C)C)cc2)CC1 (centres undefined),-0.51% (inactive)
5,COC(=O)C(C)Oc1ccc2c(c1)O/C(=C\c1cccc(Br)c1)C2=O (centres undefined),0.36% (inactive)
6,COc1cccc(NC(=O)C2(C)CCN2C(=O)CCC2CCCC2)c1 (centres undefined),2.96% (inactive)
7,Cc1cccc(NC(=O)CN2CCN(CC(=O)NCC3(N4CCCCC4)CCCCC3)CC2)c1C,-0.84% (inactive)
8,CCSc1nc2sc3c(c2c(=O)[nH]1)CC(C)(C)OC3,-0.6% (inactive)
9,CC(=O)NN=C(C)c1ccc(NC(=O)C2CC2)cc1,-0.71% (inactive)
10,Cc1nn(-c2ccccc2)c(Cl)c1/C=N/NC(=O)c1nn(C)cc1[N+](=O)[O-],-2.85% (inactive)
11,COc1ccc(-c2sc3ccc(OC)cc3c2C#Cc2ccccn2)cc1,-2.74% (inactive)
12,Cc1ccccc1S(=O)(=O)NC(=O)C1(C)CCN1C(=O)C1(c2ccc(Cl)cc2)CC1 (centres undefined),0.06% (inactive)
13,Cc1ccc(Sc2ccc(NC(=O)c3ccc(F)cc3)cc2C#N)cc1,17% (active)
14,CN(C(=O)CN1CCN(c2cc(-c3ccc(OCc4ccccc4)cc3)ncn2)CC1)c1ccccc1,-0.62% (inactive)
15,CC1(Oc2ccc(Cl)cc2)CCN(Cc2csc3ccccc23)C1 (centres undefined),5.74% (inactive)
16,COc1cc(C(=O)OC(C)C(=O)NCC2CCCCC2)cc(NC(=O)c2ccco2)c1OC (centres undefined),13.3% (active)
17,O=C1N/C(=C/c2cccn2-c2ccccc2)C(=O)N1c1cccc(Cl)c1,30.7% (active)
18,CCc1nc2ccc(C(=O)N3CCN(S(=O)(=O)CC)CC3)cn2c1N(C=O)CCC(C)C,-1.41% (inactive)
19,CCOc1ccc(NC(=O)COc2ccc(C(=O)NC3CCCc4ccccc43)cc2OC)cc1 (centres undefined),9.26% (active)
20,Cc1nc2c(OCc3ccc(Cl)cc3)cccn2c1N(C)Cc1cccs1,-2.75% (inactive)
21,Cn1c(NCc2cccnc2)nc2cc(-c3ccc(F)cc3)sc2c1=O,1.42% (inactive)
22,COc1ccc(-n2nnc3c(=O)n(CC(=O)OCc4ccccc4)cnc32)cc1,1.74% (inactive)
23,COc1ccc(NC(=O)C2Cc3c(-c4cccc(NC(C)=O)c4)ccnc3O2)cc1OC (centres undefined),-0.44% (inactive)

row,Compound,activation
1,CCOC(=O)N1CCN(c2c(NCCN3CCN(c4ccccc4F)CC3)c(=O)c2=O)CC1,-0.12% (inactive)
2,COCCNC(=O)C1CCCN(Cc2ccccc2Cl)CC1 (centres undefined),-0.57% (inactive)
3,COc1ccc(Nc2nc(NCc3ccco3)nc(N/N=C/c3ccccc3Cl)n2)cc1,-2% (inactive)
4,COc1ccc(CC(N)c2csc(NC(=O)NC(c3ccccc3)c3ccccc3)n2)cc1 (centres undefined),13.1% (active)
5,Cc1cc(Cl)ccc1-c1nc(NCCN(C)C)nc2ccsc12,-0.54% (inactive)
6,NC(=O)Nc1ccc(C(=O)OCC(=O)NC2CCCc3ccccc32)cc1 (centres undefined),-2.32% (inactive)
7,CCN(c1ccccc1)S(=O)(=O)c1ccc(C(=O)Nc2ccccc2OC)cc1,0.77% (inactive)
8,O=C(NC(c1ccc(-c2ccccc2)cc1)c1cnccn1)C1CCN(CCOc2ccc(Cl)cc2Cl)CC1 (centres undefined),18% (active)
9,O=C(CCc1ccccc1)Nc1ccnn1C1CCN(Cc2ccc(OCCO)cc2)CC1,1.84% (inactive)
10,CC(C)CN1CCC1(C)C(=O)Nc1ccc(OC(F)F)cc1 (centres undefined),0.55% (inactive)
11,Fc1ccccc1COc1ccccc1CNCc1ccncc1,-1.5% (inactive)
12,COc1cc(C(O)c2nc(-c3cccc(C(=O)O)c3)cs2)ccc1F (centres undefined),-1.9% (inactive)
13,CCS(=O)(=O)Nc1cccc(-c2cc(-c3ccccc3)c3cc(C)ccc3n2)c1,8.87% (active)
14,CCCNC(=O)C1(C)CCN(Cc2ccc(Cl)c(Cl)c2)C1 (centres undefined),-2.21% (inactive)
15,COc1ccc(CCNC(=O)Nc2ccc3c(c2)c(=O)n(C)n3C)cc1OC,1.3% (inactive)
16,Cc1ccc(-c2cnc(C(O)c3cc(Cl)cc(Cl)c3)[nH]2)cc1 (centres undefined),9.5% (active)
17,COc1ccc(C(=O)N2CCCCC2c2cc(C(=O)Nc3ccc(F)c(Cl)c3)no2)cc1 (centres undefined),2.26% (inactive)
18,CCc1nc2c(OCCOc3ccccc3)cccn2c1N(C)C(=O)c1cccs1,0.14% (inactive)
19,COc1ccc2sc(-c3ccc(S(C)(=O)=O)cc3)c(-c3ccc(C(N)=O)cc3)c2c1,0.87% (inactive)
20,CCOC(=O)c1nn(-c2ccccc2F)c2nc(Nc3ccccc3)cc(=O)n12,10.2% (active)
21,CNc1cncc(-c2cccc(C(=O)N3CCOCC3)c2)n1,-2.12% (inactive)
22,COc1ccc2oc(-c3cccc(NC(=O)CSc4ccc(Cl)cc4)c3)nc2c1,5.84% (inactive)
23,CCCCCNC(=O)c1cccnc1SCC(=O)Nc1ccccc1OC,-0.84% (inactive)

row,Compound,activation
1,O=C(O)c1ccccc1-c1cccc2nncn12,1.15% (inactive)
2,COC(=O)c1nc2n(n1)C(c1ccc([N+](=O)[O-])cc1)C(C(=O)Nc1ccc(Cl)cc1)=C(C)N2 (centres undefined),9.62% (active)
3,CC(=O)Nc1ccc(CNc2nc(NCCN(C)C)nc3cc(-c4ccccc4)sc23)cc1,0.89% (inactive)
4,Cc1nn2cc(-c3ccc(Cl)cc3)cnc2c1Br,13.2% (active)
5,Cc1ccc(NC(=O)c2ccco2)cc1,-2.18% (inactive)
6,OC(c1ccc(F)cc1)c1ncc(-c2cccc(C(F)(F)F)c2)[nH]1 (centres undefined),1.88% (inactive)
7,CN(C)CCN(C(=O)C1=COCCO1)c1nc2ccc(Cl)cc2s1,1.13% (inactive)
8,Cc1ccccc1-c1csc(C(O)c2cccc(Cl)c2)n1 (centres undefined),-1.62% (inactive)
9,CC(=O)Nc1ccc(-c2csc(NC(=O)Nc3ccccc3)n2)cc1,11% (active)
10,CC(=O)Nc1cccc(-c2cc(NC(C)=O)c3ncc(-c4ccccc4)n3c2)c1,6.05% (inactive)
11,Cc1ccc(Cn2c(C)c(C(=O)NCc3ccccc3C(F)(F)F)sc2=O)cc1,0.28% (inactive)
12,CCCS(=O)(=O)NC(=O)C1(C)CCCN(C(=O)c2ccnc(Cl)c2)C1 (centres undefined),-0.96% (inactive)
13,O=C(COc1ccc(S(=O)(=O)N2CCCC2)cc1[N+](=O)[O-])N1CCCCC1,-1.25% (inactive)
14,CC(C)Cn1cc(-c2cncc3nccn23)cn1,-1.32% (inactive)
15,COC(=O)c1cc(C(=O)N(Cc2ccccc2)c2ccccn2)cc([N+](=O)[O-])c1,2.05% (inactive)
16,CC=CCn1c(SCCCc2ccccc2)nc2c1c(=O)[nH]c(=O)n2C,1.64% (inactive)
17,O=C(CCl)N(Cc1cccc([N+](=O)[O-])c1)c1cccc(Cl)c1,20.4% (active)
18,COc1cc(C2C(C(=O)Nc3ccc(F)cc3)=C(C)Nc3nc(CCCO)nn32)cc(OC)c1OC (centres undefined),-1.43% (inactive)
19,CSc1ccc(CNC(=O)C2(C)CCCN2C)cc1 (centres undefined),1.3% (inactive)
20,COc1ccc(S(=O)(=O)NNC(=O)Nc2ccc(C)cc2)c(OC)c1,0.62% (inactive)
